For orientation: AC50 means the midpoint of the concentration-response curve, whichever way the signal moves.

Activity calls are given as the source filed them. How the source made its calls: active means hit-call score of the fitted dose curve at least 0.9, where 1 is the maximum; inactive means score below 0.9.

This test can be described thus: CCTE_Padilla_ZF_Score.General: CCTE's 144 Hour Post-fertilization zebrafish Assay Score for General Malformation, Padilla Lab (AID 2284411). On the procedure:
CCTE_Padilla_ZF_Phenotype_Score is a whole embryo, multiplexed assay using zebrafish ova exposed for 144 hours post fertilization on a 96-well plate.CCTE_Padilla_ZF_Score.General is one of one assay component(s) measured or calculated from the CCTE_Padilla_ZF_Phenotype_Score assay. It is designed to make measurements of zebrafish development as detected with brightfield microscopy of developing zebrafish embryos.Data from the assay component CCTE_Padilla_ZF_Score.General was analyzed into 1 assay endpoints. This assay endpoint, CCTE_Padilla_ZF_Score.General, was analyzed in the positive analysis fitting direction relative to DMSO as the negative control and baseline of activity. Using a type of viability reporter, gain-of-signal activity can be used to understand changes in developmentals as they relate to the whole embryo. To generalize the intended target to other relatable targets, this assay endpoint is annotated to the zebrafish development intended target family, where the subfamily is embryonic morphogenesis.
Zebrafish husbandry: Wild type adult zebrafish (Danio rerio; undefined outbred stock obtained from Aquatic Research Organisms, Hampton, NH, 03842) were housed in an AAALAC-approved animal facility at 28C with a 14:10 h light: dark cycle (lights on at 08:30 h). Adult fish (2-3 females per male; density = 15-20 adults per tank) were kept in one of several 9-liter (L) flow-through colony tanks (Aquaneering Inc., San Diego, CA). All adults in a colony tank were placed in a 2 L (static) breeding tank (Aquatic Habitats, Apopka, FL) one hour prior to light onset. Typically, adults from two to three colony tanks were mated on the same day. Two hours after light onset the adults were returned to the colony tank. All embryos were gathered from each breeder tank, pooled, and placed in a 28C water bath for 2 h, followed by two washes with 0.06% bleach (v/v) in 10% Hanks' Balanced Salt Solution (13.7 mM NaCl 0.54 mM KCl, 25 uM Na2HPO4, 130 uM CaCl2 100 um MgSO4 and 420 um NaHCO3,), hereafter referred to as Hanks' solution, for 5 min in order to remove any residual bacteria or fungi. Immediately following washing, the embryos were examined, and healthy embryos were separated from dead or unfertilized eggs and moved into fresh Hanks'. Chemical exposures: Zebrafish embryos were exposed in 96-well plates. Between 6- and 8-hours post fertilization (hpf), healthy embryos (with chorions) were transferred, one embryo per well, into 96 well (0.5 mL) microtiter plates (Cell Culture-Treated, Flat-Bottom Microplate 96 well [Corning Costar, Kennebunk, ME; Cat 09-761-145]) filled with 200 uL of Hanks' solution. A random number generator was used to assign the order in which the rows of embryos were plated in 96 well plates each week. After plating, the embryos were dosed with 0.8 uL of the chemical dosing solution then immediately sealed with AlumaSeal II (Excel Scientific Inc, Victorville, CA) to prevent volatilization of the chemicals, and then placed in a leakproof secondary container. These containers were placed in an incubator maintained on a 14:10 h light: dark cycle at 26C for rearing. On 5 dpf, live larvae were gently moved out of the plate with test chemicals and into a new 96 well mesh plate (Millipore Corp., Bedford, MA) with just the Hanks' solution. Once within the mesh well plate, the animals were rinsed with 400 uL of fresh Hanks' three times, and then the plates were covered with a non-adhesive material (Microseal A, BioRad, Hercules, CA), plate lid added, and then plate sides wrapped in Parafilm (PM992, Bermis Company, Neenah, WI), and returned to the incubator. […]
For the compound `CCCCCCCO`, the call was inactive.

With `C=CC(=O)OCCCCCCCC(C)C`, the compound was called inactive. For `c1ccc2c(c1)[nH]c1ccccc12`, the compound was called inactive. As to `COc1ccc(C(=O)c2ccccc2)c(O)c1`, the AC50 was 7.03 µM (active). Turning to `CCCCCCOC(=O)CCCCC(=O)OCCCCCC`, the compound was classed as inactive.

`C=CC(=O)NC(C)(C)C`: the outcome was inactive. `c1ccc2sc(SSN3CCOCC3)nc2c1`: the call was inactive. Take `CCCCCCC=O`: the outcome was inactive. As to `C[N+](C)(C)CCCNS(=O)(=O)C(F)(F)C(F)(F)C(F)(F)C(F)(F)C(F)(F)C(F)(F)C(F)(F)C(F)(F)F`, the result was inactive. Regarding `O=C(O)C(F)(F)C(F)(F)C(F)(F)C(F)(F)C(=O)O`, the call was inactive. Still for that read-out and setting: the result for `C=CCCCCCCCCC=O` reads “inactive”; that for `C=CC(=O)OCCCCCCOC(=O)C=C`, “inactive”.
